Inconclusive results are not listed. Activity calls are given as the source filed them. Unless noted, the call rests on the fitted dose curve; in most records, active means well fitted curve in the direction sought with a large enough effect in the repeat runs; inconclusive means weak or mixed curves; inactive means no such curve, though single readings can be large; an effect the other way counts as inactive or inconclusive.

Here are results for 28 compounds from PubChem BioAssay (Tox21).

Test [1] in a line: qHTS assay to identify small molecule antagonists of the estrogen receptor alpha (ER-alpha) signaling pathway using the BG1 cell line in the presence of 0.1 nM 17-beta-estradiol - cell viability counter screen (AID 1259241). Further: nearly all actives have a fitted effect of over 40% in size. An outline of the steps: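 VM7Luc4E2 cells (endogenous ER-alpha, 4×ERE-luciferase), hormone-starved 5 days in charcoal-stripped FBS, were treated with compounds plus 0.1 nM 17beta-estradiol for 22 hr at 37C; viability read in same wells as CellTiter-Fluor live-cell protease fluorescence.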

A short description of test [2]: qHTS assay to identify small molecule antagonists of the androgen receptor (AR) signaling pathway using the MDA cell line in the presence of 0.5 nM R1881 - cell viability counter screen (AID 1259242). Further: nearly all actives have a fitted effect of over 45% in size. In outline:
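Steps: plate MDA-kb2 cells, rest 5 hr at 37C without CO2; pin in compounds in DMSO; add R1881 to 0.5 nM final; incubate 16 hr; add CellTiter-Fluor, 30 min; read fluorescence.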

Test [3] can be described thus: qHTS assay to identify small molecule HDAC inhibitors - cell viability counter screen (AID 1259365). Further: nearly all actives have a fitted effect of over 50% in size. An outline of the steps:
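Wild-type HCT-116 cells were seeded at 1,500 per well, incubated overnight at 37 C, then exposed to compounds in DMSO for 2hr. Viability was read by CellTiter-Glo luminescence after 30min at room temperature.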

Test [4] is described as follows: qHTS assay to identify small molecule agonists of the sonic hedgehog signaling (Shh) pathway - cell viability counter screen (AID 1259366). Further: nearly all actives have a fitted effect of over 50% in size. In outline: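 NIH/3T3-derived 3T3 Gli1-Luc cells (stable Gli1-responsive firefly luciferase reporter) were seeded, rested 4 hr at 37 C/5% CO2, then exposed to compounds in DMSO for 24 hr; viability was read by CellTiter-Fluor fluorescence in the same wells.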

Test [5] in a line: qHTS assay to identify small molecule antagonists of the sonic hedgehog signaling (Shh) pathway - cell viability counter screen (AID 1259367). Further: nearly all actives have a fitted effect of over 55% in size. An outline of the steps:
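Conditioned medium drove Shh signaling in 3T3 Gli1-Luc cells exposed to compounds at 37C and 5% CO2. Viability was determined from CellTiter-Fluor fluorescence, with reagent incubated 1 hr after 23 hr of treatment.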

A short description of test [6]: qHTS assay to identify small molecule agonists of the sonic hedgehog signaling (Shh) pathway (AID 1259368; calls by dose curve; further: nearly all actives have a fitted effect of over 15% in size). In outline:
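Cells of a mouse NIH/3T3 clone stably expressing luciferase under the Gli1 transcriptional response element are exposed to test chemicals for 24 hr at 37 C. Pathway activation is detected as a rise in luminescence.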

A short description of test [7]: qHTS assay to identify small molecule HDAC inhibitors (AID 1259364).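 Further: wild-type HCT-116 cells with endogenous class I/II HDAC activity; nearly all actives have a fitted effect of over 45% in size.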 In outline:
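Cells (HCT-116, wild type) are seeded at 1,500 per well, incubated overnight, treated with compound in DMSO for 2 hr, then developed with HDAC-Glo I/II reagent for 30 min at room temperature.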
Potency means the concentration at half of the fitted maximal effect.

For `CCCC[P+](C)(CCCC)CCCC`, the Potency result in test [1], in test [2], in test [3], in test [4] and in test [5] was “inactive” in each case. The Potency in test [6] was 19.6 µM (active).

Regarding `C=CCn1c(=O)n(CC=C)c(=O)n(CC=C)c1=O`, the Potency result in test [1], in test [2], in test [7], in test [3], in test [5] and in test [6] was “inactive” in each case.

As to `Nc1nc(-c2ccccc2)cs1`, the Potency result in test [1], in test [2], in test [3], in test [5] and in test [6] was “inactive” throughout. In addition, the Potency in test [7] was 21.6 µM (active).

For `O=C1NC(=O)[C@@H]2CC=CC[C@H]12`, the Potency result in test [1], in test [2], in test [7], in test [3], in test [4] and in test [5] was “inactive” each time. The Potency entry in test [6] is “inactive”.

Consider `O=C(Nc1ccc2c(O)c(N=Nc3ccc(N=Nc4ccc(S(=O)(=O)O)cc4)cc3)c(S(=O)(=O)O)cc2c1)c1ccccc1`, for which the Potency in test [1] was 12.2 µM (active); in test [2], 27.3 µM (active); in test [5] it was 21.7 µM (active). The Potency entry in test [7] and in test [6] was “inactive” in each case.

With `CCCNCCC`, the Potency entry in test [1], in test [2], in test [7], in test [3], in test [4] and in test [5] was “inactive” throughout. For the same compound, in test [6], the Potency entry was “inactive”.

On to `CCCC(=O)OC(C)(C)Cc1ccccc1`, for which the Potency entry in test [1], in test [2], in test [3], in test [4], in test [5] and in test [6] was “inactive” each time.

As to `O=C(O)c1ccc2cc(C(=O)O)ccc2c1`, the Potency entry in test [1], in test [2], in test [3], in test [4], in test [5] and in test [6] was “inactive” each time.

As for `O=c1[nH]c2ccccc2n1CCCN1CCN(C(c2ccccc2)c2ccccc2)CC1`, the Potency entry in test [1], in test [2], in test [7], in test [3] and in test [6] was “inactive” each time.

Regarding `CCCCCCC1CCCC(=O)O1` (stereo not drawn), the Potency entry in test [1], in test [2], in test [3], in test [4], in test [5] and in test [6] was “inactive” in each case.

Take `CCCC(=O)OCCc1ccccc1`: the Potency entry in test [1], in test [2], in test [7], in test [3], in test [5] and in test [6] was “inactive” in each case.

Consider `CCC(C)[O-].CCC(C)[O-].CCOC(=O)/C=C(/C)[O-].[Al+3]`, for which the Potency entry in test [1], in test [2], in test [7], in test [3], in test [5] and in test [6] was “inactive” in each case.

On to `S=C([S-])NCCNC(=S)[S-].S=C([S-])NCCNC(=S)[S-].[Mn+2].[Zn+2]`, for which the Potency result in test [1], in test [2], in test [3], in test [5] and in test [6] was “inactive” throughout.

Take `Clc1ccnc(Cl)n1`: the Potency entry in test [1], in test [2], in test [3], in test [4] and in test [6] was “inactive” throughout.

On to `Cc1cccc2cccnc12`, for which the Potency entry in test [1], in test [2], in test [3], in test [4], in test [5] and in test [6] was “inactive” throughout.

Take `COCCOc1cc2cc(C(=O)NC3CCN(C(C)C)CC3)n(CC(=O)Nc3ccc(Cl)cn3)c2cn1`: the Potency result in test [1], in test [2], in test [7], in test [3], in test [4] and in test [5] was “inactive” each time. In addition, in test [6], the Potency entry is “inactive”.

As for `C[Si](Cl)(c1ccccc1)c1ccccc1`, the Potency entry in test [1], in test [2], in test [7], in test [3], in test [4] and in test [5] was “inactive” in each case. Moreover, the Potency result in test [6] is “inactive”.

For the compound `O=C(O)CCN(C1(C(=O)NO)CCCC1)S(=O)(=O)c1ccc(Oc2ccc(F)cc2)cc1`, the Potency result in test [1], in test [2], in test [7], in test [3], in test [5] and in test [6] was “inactive” throughout.

With `COc1ccc(NC(=O)CC(C)=O)cc1`, the Potency result in test [1], in test [2], in test [3], in test [4], in test [5] and in test [6] was “inactive” throughout.

Regarding `COc1ccc2c(c1)c(CC(=O)OC/C=C(\C)CC/C=C(\C)CCC=C(C)C)c(C)n2C(=O)c1ccc(Cl)cc1`, the Potency result in test [1], in test [2], in test [7], in test [3], in test [5] and in test [6] was “inactive” each time.

`OCC(F)(F)F`: the Potency result in test [1], in test [2], in test [7], in test [3], in test [4] and in test [5] was “inactive” in each case. For the same compound, the Potency result in test [6] was “inactive”.

Take `Sc1nc2ccccc2s1`: the Potency entry in test [1], in test [2], in test [3], in test [4] and in test [6] was “inactive” in each case.

Take `COc1cc(S(=O)(=O)O)c(C)cc1N=Nc1c(O)ccc2cc(S(=O)(=O)O)ccc12`: the Potency is 21.7 µM (active) in test [1], 24.3 µM (active) in test [2], 27.3 µM (active) in test [4] and 24.3 µM (active) in test [5]. Further, the Potency entry in test [7] and in test [6] was “inactive” throughout.

As for `O=C(O)c1cc(O)c2ccccc2c1O`, the Potency was 34.4 µM (active) in test [1]; 54.5 µM (active) in test [2]; 21.7 µM (active) in test [3]; 9.69 µM (active) in test [4]; 13.7 µM (active) in test [5]. For the same compound, the Potency entry in test [6] was “inactive”.

With `O=C(/C=C/c1ccc(O)c(O)c1)O[C@@H](C(=O)O)[C@@H](OC(=O)/C=C/c1ccc(O)c(O)c1)C(=O)O`, the Potency result in test [1], in test [2], in test [7], in test [3] and in test [6] was “inactive” throughout.

Turning to `CCC(=O)C(=O)CC`, the Potency entry in test [1], in test [2], in test [7], in test [3], in test [5] and in test [6] was “inactive” in each case.

Consider `CC(C)(C)c1csc(-c2cc3cc(OCc4ccccc4CC(=O)O)ccc3o2)n1`, for which the Potency entry in test [1], in test [2], in test [7], in test [3], in test [4] and in test [5] was “inactive” throughout. Moreover, the Potency result in test [6] was “inactive”.

For the compound `O=C1OC2(c3ccc(O)cc3Oc3cc(O)ccc32)c2ccc(N=C=S)cc21`, the Potency entry in test [1], in test [2], in test [7], in test [3], in test [5] and in test [6] was “inactive” in each case.
